This is an account of results in publication PMC7819943, “Rice protein-binding microarrays: a tool to detect cis-acting elements near promoter regions in rice”.

In all, about 68,000 sequences were measured (“fluorescence intensity (a.u.)”: median about 9,100, highest 2% from about 16,000 on). The list comes from a sample in which the highest values are over-represented; it also holds similar and randomly drawn sequences.

Sequence of OsWRKY34 (Q0JBA9 entry or part of it): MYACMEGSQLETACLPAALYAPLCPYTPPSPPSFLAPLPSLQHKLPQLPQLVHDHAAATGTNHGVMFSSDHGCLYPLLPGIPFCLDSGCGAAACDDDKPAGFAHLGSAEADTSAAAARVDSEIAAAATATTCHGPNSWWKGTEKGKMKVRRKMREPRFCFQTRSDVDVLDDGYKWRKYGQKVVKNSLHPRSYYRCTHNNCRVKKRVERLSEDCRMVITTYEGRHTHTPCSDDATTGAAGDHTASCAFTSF

This assay addresses OsWRKY34 (Oryza sativa, UniProt Q0JBA9 1-250). Description: protein-binding microarray (RPBM); PBS, 2% BSA, 51.3 ng/ul salmon testes DNA, 50 uM zinc acetate, 200 nM TF, 25 C, 1 h; high values mean tight binding. The conditions noted are these: protein: recombinant; tags: N-terminal polyhistidine and DsRed monomer fusion (pET32a); label: CyDye5-dUTP incorporated in the synthesized complementary strand; 3' TTTTT single-stranded linker to array surface; dsDNA, one strand shown. Summed up:
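Binding signal here means per-feature fluorescence intensity in arbitrary units. The values were read on an Axon 4000B scanner after a custom Agilent array, double-stranded by primer extension with Cy5-dUTP, was incubated with 200 nM protein at 25 °C for 1 h in PBS with 2% BSA, salmon testes DNA and 50 µM zinc acetate, then washed. The proteins were transcription factors with an N-terminal polyhistidine tag and DsRed, expressed in E. coli BL21-CodonPlus and purified on Ni–NTA.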
Regarding “GAGGGGAGGAAGAAGAGGTGGGTGAGAATGACACGTGGGGCGGAGTCACCTAGTGCAG”, the binding signal was 10600 fluorescence intensity (a.u.).

Take “AGACTATCATCTTGAGCTTATTCTTCCATTTGCTCCATCTCGGAGTCACCTAGTGCAG”: the binding signal was 8950 fluorescence intensity (a.u.).

As for “CGGGGAGGAGGGAGGAATAAATACGTCCTAGTCGATCAGCCGGAGTCACCTAGTGCAG”, the binding signal is 8150 fluorescence intensity (a.u.).

Turning to “TTTGGGGCGCGGGTGGGTGGCTGGGTGCGCGTCGATCGTGCGGAGTCACCTAGTGCAG”, the binding signal was 10900 fluorescence intensity (a.u.).

In the case of “GGCTGCCTCCTCTCCTCATCCCTGCACCTACACTCCAATACGGAGTCACCTAGTGCAG”, the binding signal is 8530 fluorescence intensity (a.u.).

Regarding “AGTCTTTTTTCATCACATTAACCTATTATACACACATAACCGGAGTCACCTAGTGCAG”, the binding signal was 9110 fluorescence intensity (a.u.).

Turning to “GGTCTGGTTTTATCGGTTTATATGTGTGTGTTTTTTTTGTCGGAGTCACCTAGTGCAG”, the binding signal was 33500 fluorescence intensity (a.u.).

With “TGTGATAGGCTTCAATGTTTAATCTCACCATCGATTGTTACGGAGTCACCTAGTGCAG”, the binding signal was 9500 fluorescence intensity (a.u.).

As to “TTTTCATTGTGTTGTAGCCAACAGCCACATTGTTTTCTTTCGGAGTCACCTAGTGCAG”, the binding signal was 8080 fluorescence intensity (a.u.).

For the sequence “CCTCTTAACTCTTTCCCATTCCCAAATGCGCCACTGTCTCCGGAGTCACCTAGTGCAG”, the binding signal is 9190 fluorescence intensity (a.u.).

On to “GAGGGAGGGAGGGAGGGAGGGCGTGTAGCGTAGTTGGTGTCGGAGTCACCTAGTGCAG”, for which the binding signal is 18800 fluorescence intensity (a.u.).

In the case of “TCTACCCGCCTTCCTTTTAGTCCCCGCGTCTCCACAAAATCGGAGTCACCTAGTGCAG”, the binding signal is 10100 fluorescence intensity (a.u.).

As to “AGAGTTCTTATCCTAGTTTTTCCAACTCACTTATCTCGTTCGGAGTCACCTAGTGCAG”, the binding signal is 10900 fluorescence intensity (a.u.).

Consider “AACATAACTGTCTTCTTCCATTTGTATGTCATGTTTCTGTCGGAGTCACCTAGTGCAG”, for which the binding signal is 10700 fluorescence intensity (a.u.).

For the sequence “GCTCGCTTTCTCAGGTCTTTCTCTTCCCCGTATCCCCACTCGGAGTCACCTAGTGCAG”, the binding signal is 10500 fluorescence intensity (a.u.).

On to “TATGGTATTTGGGTTAAAGAACGAAAATCGAACTCGCTGTCGGAGTCACCTAGTGCAG”, for which the binding signal is 8160 fluorescence intensity (a.u.).

Turning to “GTGGTTTCATCTATTTTGTGTTGTTTACTCGTATCTGTTACGGAGTCACCTAGTGCAG”, the binding signal is 10600 fluorescence intensity (a.u.).

On to “GTGCTGTGATTGGCCGCGCGGGATTTCCTGGGCGGGCGGGCGGAGTCACCTAGTGCAG”, for which the binding signal is 15500 fluorescence intensity (a.u.).

Take “TTCTTCGTTTTTCTGAGTACGATCTCCCAGGGTTATAATCCGGAGTCACCTAGTGCAG”: the binding signal is 8850 fluorescence intensity (a.u.).

Turning to “CTTCTGTCACGTACGCCCGTCCCTCATATGGCCAATCGCGCGGAGTCACCTAGTGCAG”, the binding signal is 13400 fluorescence intensity (a.u.).

Regarding “CGTGTGACTGTTGCCGTGATGGTTTTGATGTTTGTTTTGGCGGAGTCACCTAGTGCAG”, the binding signal is 9180 fluorescence intensity (a.u.).

In the case of “GTGGGTGTTTGCGAGCTTTTGTTCGTATGCTTTTTTACTTCGGAGTCACCTAGTGCAG”, the binding signal was 9960 fluorescence intensity (a.u.).

As to “ACTGCTTTGTTCTATTTGATTATTTTTTTACTCATCAGATCGGAGTCACCTAGTGCAG”, the binding signal was 15900 fluorescence intensity (a.u.).

As to “GTGTGTAGTGGTGTTTGTGCGCGGCCTCTAATATCATGTACGGAGTCACCTAGTGCAG”, the binding signal was 11600 fluorescence intensity (a.u.).

As for “GGCTGTTGGGTTTGTGGGCTTGTGCTAGGCGTCCCAGCTACGGAGTCACCTAGTGCAG”, the binding signal is 17800 fluorescence intensity (a.u.).

As to “ATCCCCAGCCTCCAATACCGGTCCCGTGCTTGTTTTTCTTCGGAGTCACCTAGTGCAG”, the binding signal was 9470 fluorescence intensity (a.u.).

For “ATTATATGTCATTTGACTTTTCTCTTAGCTAAAGTTCTTTCGGAGTCACCTAGTGCAG”, the binding signal is 9800 fluorescence intensity (a.u.).

For “CGTCTCCGCCGCTGCTTGAATCTGCCGCCACCATCACCGCCGGAGTCACCTAGTGCAG”, the binding signal was 8910 fluorescence intensity (a.u.).

For “CCATTAAAGCCAAGCCACTGTCCTTGTCCATCTTTGTCCACGGAGTCACCTAGTGCAG”, the binding signal is 8190 fluorescence intensity (a.u.).

With “AGCCTTATCTCTTCATCGGTTCATCCGGTGCCTGTTGTCTCGGAGTCACCTAGTGCAG”, the binding signal is 8990 fluorescence intensity (a.u.).

For “ACATGGGCTGGGCTGGGCTGGGCTCTTCTTCCTTTTTGTTCGGAGTCACCTAGTGCAG”, the binding signal is 21900 fluorescence intensity (a.u.).

On to “TGAATTGGGAAATTTCGGTGTTTTTTTTCTTCTTTTTTTTCGGAGTCACCTAGTGCAG”, for which the binding signal was 8740 fluorescence intensity (a.u.).

On to “AGCTCGTGTGGTGTATGTTGTTGTGTGCTGCTAGCTAGCTCGGAGTCACCTAGTGCAG”, for which the binding signal was 10200 fluorescence intensity (a.u.).

For the sequence “CTTGGACCCACTTAATATGTTATATGGCTATTTCTAGTCACGGAGTCACCTAGTGCAG”, the binding signal is 8220 fluorescence intensity (a.u.).

“CTCCGTCCCTCCGTACCAGTTTAAATGCAGCCGTGGATTCCGGAGTCACCTAGTGCAG”: the binding signal was 8360 fluorescence intensity (a.u.).

With “AGTCAACAGGGAGGGTAAAATAAGAAAGCAACAGCAAGAGCGGAGTCACCTAGTGCAG”, the binding signal is 9730 fluorescence intensity (a.u.).

As to “ATCCCCATTTTTTTCCCAAGTGGTACACTGAAATTTTTTTCGGAGTCACCTAGTGCAG”, the binding signal was 8100 fluorescence intensity (a.u.).

For “AGAAGGGAAGGGGAGGGGAGGGCGGGACGCCGGCCGGAGCCGGAGTCACCTAGTGCAG”, the binding signal is 10200 fluorescence intensity (a.u.).

As to “CGGGTTCAATATATTGTTTTTTTTAAGACTGGTTCAATATCGGAGTCACCTAGTGCAG”, the binding signal was 8880 fluorescence intensity (a.u.).

Regarding “TTTTGCTTTGGTTGGTTTGCTCGTTTTTTTTTTCTTTTCTCGGAGTCACCTAGTGCAG”, the binding signal is 19600 fluorescence intensity (a.u.).

Turning to “GAAATGTTGGTGACGGTGGAGGATTTTGTTGTTTTAGTGTCGGAGTCACCTAGTGCAG”, the binding signal was 9790 fluorescence intensity (a.u.).

With “GGGGCAAGGAAGGAAGGGGAGGGGAGGGGTTGGGGCGATGCGGAGTCACCTAGTGCAG”, the binding signal is 25900 fluorescence intensity (a.u.).

With “AATCTTCTAACCACCGTACGTTCTCCTCGCACTATAAATACGGAGTCACCTAGTGCAG”, the binding signal was 11500 fluorescence intensity (a.u.).

Turning to “TTCAAATCTCATCCGAATTTTTTGTTTTTTATTTTTTTTTCGGAGTCACCTAGTGCAG”, the binding signal was 8280 fluorescence intensity (a.u.).

In the case of “GGGTGGGGAAGAAGAGGGGAAGCGGGGAGGAGGAGAGGGACGGAGTCACCTAGTGCAG”, the binding signal was 9680 fluorescence intensity (a.u.).
